The source of these data is PubChem BioAssay AID2685 (National Center for Advancing Translational Sciences (NCATS), 2010).

In all, about 320,000 compounds went through this assay and about 2,100 (0.66%) were called active. Not shown: some 53% with an inconclusive outcome. The sample holds actives, similar compounds and a random draw of the others, so the mix is not that of the screen. Calls follow the shape of the dose curve; as a rule, active = well fitted inhibition curve with a large enough effect in the signal ratio, with a control signal flat (not every such curve was filed as active); inconclusive = small, poorly fitted or top-dose-only effect, or effect the other way, or a change in a side signal; inactive = flat fitted curve, though single readings scatter; the % refers to the signal ratio.
Potency is read from the fitted curve at half-maximal effect.

This experiment in a line: qHTS Assay for Lipid Storage Modulators in Drosophila S3 Cells.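 As to cell number change: cells counted by Cell Tracker Red CMTPX staining in the red channel.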 As to lipid storage change, negative = inhibition: % is scaled to controls: 0 for no effect and ±100 for the full control effect. The following applies: BODIPY lipid droplet fluorescence, 18-24 h, cells fed with added oleic acid; cell number change: measured here: cell count max response; series mostly up to 46.1 µM; lipid storage change, negative = inhibition: at the top concentration. The method, boiled down:
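Laser-scanning cytometry quantifies lipid droplet accumulation (500–530 nm total intensity; droplet/cell object ratio) in oleic acid-fed (400 uM added) Drosophila S3 cells treated with a concentration series. 20 uM Triacsin C defined 100% inhibition.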
On the technique in general: qHTS replaces the single test concentration by a dilution series.
For `CCOC(=O)CN1C(=O)C2(OCCCO2)c2cc(Br)ccc21`, the “lipid storage change, negative = inhibition” value was -19.3% (inactive) and the cell number change is -7.87%. In the same order, the values of `COc1ccc(Cc2c(C)nc(N)nc2Cl)cc1` are 16.4% (inactive) and 9.54%.

On to `O=C(CN1C(=O)S/C(=C/c2ccc(N3CCOCC3)cc2)C1=O)N1CCOCC1`, for which the “lipid storage change, negative = inhibition” value is -1.55% (inactive) and the cell number change turned out to be 13.3%.

Turning to `COc1ccc(-c2nnnn2C)cc1S(=O)(=O)NCc1ccccc1`, the “lipid storage change, negative = inhibition” value was 7.78% (inactive) and the cell number change turned out to be -12.1%. Regarding `Cc1cc(C(=O)N2CCCC(C(=O)c3ccc4ccccc4c3)C2)n(C)n1` (stereo not given), the Potency is 25.9 µM (active) and the cell number change is -14.9%.

Regarding `CC(C)Oc1cccc(C(=O)C2CCCN(C(=O)c3ccc4c(c3)OCO4)C2)c1` (stereo not given), the “lipid storage change, negative = inhibition” value was -19.1% (inactive) and the cell number change was -14.4%.

As to `O=C(Cn1cnc2c(cnn2-c2ccccc2)c1=O)Nc1cc(S(=O)(=O)N2CCOCC2)ccc1Cl`, the Potency is 25.9 µM (active) and the cell number change was -7.78%. For `COC(=O)CSc1nnc(CNS(=O)(=O)c2ccc(Cl)cc2)n1C`, the Potency is 20.6 µM (active) and the cell number change was found to be -22.7%. For `CC(=C\C(=O)O)/C(=C/c1ccc(C)o1)C(=O)O`, the call was inactive and the cell number change is -12.8%. With `Cc1ccccc1C(=O)NC1CCN(CC(=O)Nc2ccccc2)CC1`, the “lipid storage change, negative = inhibition” value was -9.76% (inactive) and the cell number change was found to be -25.1%. For the molecule `CN(C)c1ccc(C(=S)N2CCN(Cc3ccccc3)CC2)cc1`, the molecule was called inactive and the cell number change is -4.36%.

With `Cc1cc(=O)oc(C)c1C(=O)NCCCN1CCN(c2ccc(F)cc2)CC1`, the “lipid storage change, negative = inhibition” value was 9.77% (inactive) and the cell number change stood at 2.43%. As for `CCOC(=O)Nc1cc2c(C)cc(=O)oc2cc1C`, the “lipid storage change, negative = inhibition” value was 38.2% (inactive) and the cell number change was 12.9%. As for `CSc1nc(C)c(Cl)c(C)c1C#N`, the “lipid storage change, negative = inhibition” value is 10.8% (inactive) and the cell number change was -6.02%.

With `CN(CC(=O)Nc1cccc(F)c1)C(=O)c1cccc2ccccc12`, the Potency was 5.8 µM (active) and the cell number change came out at -19.1%. For `CCOc1ccc(CO/N=C/c2c(C)[nH]c(=O)[nH]c2=O)cc1`, the “lipid storage change, negative = inhibition” value is -2.43% (inactive) and the cell number change is 3.8%. In the case of `CCOC(=O)c1c(NC(=O)Cn2cnc([N+](=O)[O-])n2)sc2c1CCC(C)C2` (stereo not given), the “lipid storage change, negative = inhibition” value is 6.52% (inactive) and the cell number change was 2.74%. In the same order, the values of `Oc1cccc(/C=N/Nc2ccc(Cl)nn2)c1` are 9.73% (inactive) and 0.54%. `Cc1nnc2c(NCCc3ccccc3)nc3ccccc3n12`: the “lipid storage change, negative = inhibition” value was 6.56% (inactive) and the cell number change was 6.11%. For `CCOC(=O)C1CCCN(C2CC(=O)N(c3ccc(C(C)C)cc3)C2=O)C1` (stereo not given), the “lipid storage change, negative = inhibition” value was -14.3% (inactive) and the cell number change turned out to be 15.9%.

Regarding `Cc1nc(C)c(C(=O)NCc2ccccc2Cl)o1`, the Potency is 8.2 µM (active) and the cell number change worked out at -27.9%.

As for `O=C(CN1C(=O)CSC1=O)Nc1ccc(N2CCOCC2)cc1`, the Potency was 20.6 µM (active).

Regarding `NNC(=O)CC(=O)NC1(Cc2ccc(O)cc2)CCCCC1`, the “lipid storage change, negative = inhibition” value is 21.8% (inactive) and the cell number change was 4.44%. For `O=C(Nc1ccc(F)cc1)c1cccc(C(=O)Nc2ccc(F)cc2)c1`, the Potency is 0.231 µM (active) and the cell number change was 22.5%. For `O=C(COC(=O)c1cccc(S(=O)(=O)N2CCOCC2)c1)Nc1ccc(Cl)cn1`, the “lipid storage change, negative = inhibition” value is 23.1% (inactive) and the cell number change was -3.5%. For `CCOc1ccccc1OCCCNCc1ccccc1`, in that order: 26.7% (inactive) and 2.07%. For `O=C1OCCC1Sc1nnc(-c2ccc(Br)cc2)o1` (stereo not given), in that order: 5.68% (inactive) and 7.55%. As for `Cn1ccs/c1=N\C(=O)Nc1cccc(Cl)c1`, the molecule was called inactive and the cell number change is 1.31%. In the case of `CCc1cc(=O)oc2cc(OCC(=O)NCCCN3CCCC3=O)ccc12`, the molecule was called inactive and the cell number change was 3.54%. As for `Cc1ccc(C(C)C)c(OCC(=O)Nc2ccc3c(c2)nc(CCN2CCCCC2)n3C)c1`, the result was inactive. Turning to `COc1ccc(-n2cc(CN(C)C(C)c3ccncn3)c(-c3cccc(F)c3)n2)cc1` (stereo not given), the “lipid storage change, negative = inhibition” value was 10.9% (inactive) and the cell number change was found to be -0.848%. For `Cc1cc(C)n(CCC(=O)N=Nc2c(O)[nH]c3ccc(Br)cc23)n1`, in that order: 4.25% (inactive) and -11.1%. For `Cc1ccc2c(CC(=O)NCc3cccs3)coc2c1`, in that order: 26.1% (inactive) and 20.1%. As to `O=C(COC(=O)Cn1cnc2ccccc21)Nc1cccc(S(=O)(=O)N2CCOCC2)c1`, the molecule was classed as inactive and the cell number change amounted to -0.979%. Regarding `CCC(Sc1nc2ccccc2c(=O)[nH]1)C(=O)O` (stereo not given), the “lipid storage change, negative = inhibition” value was 10.3% (inactive) and the cell number change is -2.97%.

Regarding `CC1(C(=O)NCc2ccccc2)Oc2ccccc2NC1=O` (stereo not given), the Potency was 23.1 µM (active) and the cell number change is -4.11%. `CN1CCc2nc(NC(=O)c3cccc(S(=O)(=O)N4CCc5ccccc54)c3)sc2C1`: the molecule was called inactive and the cell number change is 12.6%. For `NC(=O)c1cc(S(=O)(=O)N2CCN(c3cccc(Cl)c3)CC2)cs1`, in that order: “inactive” and 14.3%.

Consider `Cc1cc2oc(=O)sc2cc1NS(=O)(=O)c1ccccc1`, for which the Potency was 7.31 µM (active) and the cell number change was 5.22%.

As to `CCCCc1ccc(NC(=O)CSc2nc(=O)n(CCN3CCOCC3)c3c2CCC3)cc1`, the molecule was classed as inactive and the cell number change amounted to 7.1%. Regarding `O=c1oc2ccc(F)cc2c2c1C1O[C@](c3ccsc3)(Cc3c1ccc1ccccc31)O2`, the cell number change was 2.65% and the lipid storage change, negative = inhibition was 17.6% [at 9.22 µM] (inactive). `CC(C)(C)C1C/C(=C/c2ccco2)C(=O)/C(=C/c2ccco2)C1` (stereo not given): the Potency was 10.3 µM (active) and the cell number change is -6.47%. `N#Cc1sc2nc(-c3cccs3)cc(-c3ccc(F)cc3)c2c1N`: the “lipid storage change, negative = inhibition” value was 22.1% (inactive) and the cell number change was -15.9%. For the molecule `NC(=O)C1CCN(c2ccc(C(F)(F)F)cc2[N+](=O)[O-])CC1`, the “lipid storage change, negative = inhibition” value was 3.26% (inactive).
